Bioassay records (PubChem BioAssay)
An excerpt weighted towards active compounds, which were near 7.8% of everything screened.
HCV inhibitor – inhibitors of hepatitis C virus infection; AID 651820; Huh7.5.1 HCVcc-Cre infection, luciferase reporter, 44 h; hit rate 3.4% among 340,000; Potency, µM (top dose mostly 41.8 µM), for inactives: at the highest dose activity change, negative = inhibition, actives largely listed as inhibitors; active = well fitted inhibition curve with a large enough effect; inconclusive = small, poorly fitted or top-dose-only effect, or another doubt; inactive = no such curve, though single readings can be large or run the other way; also: potency is read from the fitted curve at half-maximal effect
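Antiviral activity was scored by luciferase reporter output from cells infected with HCVcc-Cre (~0.5 moi) in presence of compound, 44 h infection period, cells seeded 1,000/well 4 h prior.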
Vaccinia Venus – vaccinia inhibition (Venus reporter); Potency, µM (titrated, usually from 36.5 µM), inactives show top-dose activity change, negative = inhibition, most hits filed as inhibitors; hit rate 0.46% among 330,000; AID 720580; Vaccinia virus Venus reporter expression, fluorescence; calls by dose curve; tested in A549 cells; also: potency is read from the fitted curve at half-maximal effect; nearly all actives have a fitted effect of over 30% in size
Marburg entry inh – Marburg virus entry inhibition. Potency, µM (top dose mostly 37.8 µM), for the others: at the top dose activity change, negative = inhibition, hits mostly inhibitors. Marburg virus pseudotyped entry inhibition, cell reporter. hit rate 1.8% among 300,000. AID 540276; calls by dose curve; tested in HEK293 cells; also: potency is read from the fitted curve at half-maximal effect
LASV entry inh – blocks Lassa virus binding to or entry into cells | Potency, µM (highest dose often 37.9 µM), without a hit: at the highest dose activity change, negative = inhibition, most hits filed as inhibitors | hit rate 1.2% among 300,000 | AID 540256 | Lassa virus pseudotype entry inhibition, cell reporter; calls by dose curve; tested in HEK293 cells; also: potency is read from the fitted curve at half-maximal effect; nearly all actives have a fitted effect of over 50% in size
Vaccinia mCherry – inhibitors of vaccinia virus infection (mCherry reporter signal) | Vaccinia virus mCherry reporter infection, fluorescence | Potency, µM (series often up to 36.5 µM), without a hit: top-dose activity change, negative = inhibition, actives largely listed as inhibitors | hit rate 0.63% among 310,000 | AID 720579; calls by dose curve; tested in A549 cells; also: potency is read from the fitted curve at half-maximal effect; nearly all actives have a fitted effect of over 35% in size
HCMV antiviral – blocks human cytomegalovirus replication; HFF cells, HCMV-luciferase reporter, 72 h; active compounds read low; activity change, negative = inhibition, % at 57.5 µM; hit rate 4.5% among 410,000; in the data active = activity change below about -60%; inconclusive = no clear call, values can overlap the other calls; inactive = above about -39%
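Luciferase read-out from HCMV-luciferase-infected HFFs (MOI 1 PFU/cell) 72 h post infection at 37C; compounds added after 16 h cell attachment; activity normalized between buffer-only basal and Salinomycin (10uM) inhibitor controls.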
* hit, by the source's call; i = inactive; ? = inconclusive; . = no result shown; ! = not confirmed by another sample; [ ] = another dose, or the depositor's remark. % is scaled to controls: 0 for no effect and ±100 for the full control effect.

SMILES	HCV inhibitor	Vaccinia Venus	Marburg entry inh	LASV entry inh	Vaccinia mCherry	HCMV antiviral
CCCc1ccc(S(=O)(=O)N2CCC(c3nnc(-c4cccc(C)c4)o3)CC2)cc1	.	-19%	-25%[46.1 µM]	2%[46.1 µM]	-15%	-78*
CN(C)CCCN(C(=O)c1ccco1)c1nc(-c2ccc(Cl)cc2)cs1	11µM*	.	.	.	.	112
CCN(Cc1ccncc1)C(=O)C1CCN(S(=O)(=O)c2cccs2)CC1	8%	.	6%	?	.	-107*
Cc1ccc(C(=O)c2oc3ccccc3c2NC(=O)c2cc(-c3ccccc3)on2)cc1	.	-11%	7%[46.1 µM]	-4%[46.1 µM]	-23%	-7
O=C(Nc1nnc(CC2=CCCCC2)s1)c1cccs1	-8%	-4%	19%[46.1 µM]	27%	-14%	68
CCOc1ccccc1NC(=O)N1CCN(Cc2cc(=O)n3nc(-c4ccc(C)cc4)sc3n2)CC1	.	-8%	.	21%[46.1 µM]	-7%	8
Cc1ccc(N2C(S)=C(C#N)C(=O)NC23CCCCC3)cc1	13%	-6%	8%	4%	-10%	-60*
CCc1ccc(-n2c(Cc3ccccc3)nnc2SCc2nc(-c3cccs3)no2)cc1	.	-7%	?	?	-7%	-14
COc1cccc(CN(C)CC(=O)Nc2cccc(S(=O)(=O)N(C)c3ccccc3)c2)c1OC	?	-14%	?	?	-25%	-14
N/C(=N\OC(=O)c1ccc2ccccc2c1)c1ccncc1	?	.	.	.	.	33
CCOC(=O)NCc1ccccc1	2.8µM*	-16%	.	.	i	.
Cc1nc2ccc(S(=O)(=O)NCC(=O)NCc3ccc(Cl)cc3)cc2s1	0%	0%[7.34 µM]	6%[46.1 µM]	3%[46.1 µM]	-14%	-69*!
C[C@@H]1CN([C@H](C)CO)C(=O)c2cc(Br)cnc2O[C@@H]1CN(C)C(=O)Cc1ccccc1	.	-7%	.	.	i	3
O=C(Cc1ccc(F)cc1)Nc1ccccc1N1CCCC1	-2%	.	.	.	.	11
CCOC(=O)c1ccc(NC(=O)COc2ccc(CNCCO)cc2OCC)cc1	8.9µM*	-9%	10µM*	.	-14%	0
CC(=O)CSc1nc2cc3c(cc2cc1C#N)OCCO3	-20%	2%	1.4µM*	?	-17%	-1
CC1(C)Cc2c(c(N3CCCC3)nc3sc4c(N5CCNCC5)ncnc4c23)CO1	14µM*	.	.	.	.	.
Cc1cc(-n2c(C)cc(C(=O)CSc3ncnc4ccccc34)c2C)no1	2.8µM*	.	9.2µM*	?	.	-78*
Cc1cc(NC(=O)C(C)SCC(=O)OCC(=O)N(C)c2ccccc2)no1 (centres undefined)	-1%	-1%	?	17%	i	-28
Clc1ccc(-c2nc3ccccc3nc2-c2ccccc2)cc1	-14%	-7%	-19%	2%	-8%	-5
COC(=O)c1ccc(CSc2nnc(-c3ccncc3)o2)cc1	15%	-22%	14%[46.1 µM]	?	i	-68*
Cc1[nH]c2ccccc2c(=O)c1C(=O)/C=C/c1ccccc1	11µM*	?	.	.	3.2µM*	-97*
CCc1ccccc1NC(=O)C1COc2ccccc2C1 (centres undefined)	.	-1%	.	9%[46.1 µM]	1%[7.34 µM]	-9
CN(C1CCCCC1)S(=O)(=O)c1ccc(NC(=S)NC(=O)c2cccs2)cc1	?	.	18µM*	-12%	.	-39
Cc1cccn2c(=O)c3cc(C(=O)NCCN4CCOCC4)c(=N)n(CCN4CCOCC4)c3nc12	-11%	-17%	?	-1%	-18%	12
SMILES	HCV inhibitor	Vaccinia Venus	Marburg entry inh	LASV entry inh	Vaccinia mCherry	HCMV antiviral
O=C(Nc1ccc(F)cc1)[C@H](Cc1ccccc1)N1Cc2ccccc2C1=O	.	1%	-27%[46.1 µM]	-9%[46.1 µM]	2%	4
CC1CCN(c2cc3c(cc2F)c(=O)c(S(=O)(=O)c2ccc(Cl)cc2)cn3C)CC1	.	-14%	.	4%[46.1 µM]	-2%	-10
O=C(NCc1ccco1)c1cc2sccc2n1Cc1ccccc1	?	-12%	11%	-23%[14.3 µM]	-19%	-11
CC(C)[C@H](NC(=O)c1ccc(C(C)(C)C)cc1)C(=O)N1CCN(Cc2ccc3c(c2)OCO3)CC1	11µM*	-24%	?	?	-10%	?
Cc1ccc(NC(=O)Nc2cccn(Cc3c(F)cccc3Cl)c2=O)cc1	11µM*	.	.	.	.	33
Cc1cc(C(=O)COC(=O)c2ccc(N)c([N+](=O)[O-])c2)c(C)n1-c1ccc2c(c1)OCO2	2µM*	.	-29%	-5%	.	-74*
COc1ccc(CCNC(=O)c2nc(SCc3ccc(C)cc3)ncc2Cl)cc1OC	.	-11%	-10%[46.1 µM]	-27%[46.1 µM]	-19%	-37
NC(=O)CC(NC(=O)c1ccccc1)c1ccc(N2CCCCCC2)c([N+](=O)[O-])c1 (centres undefined)	?	-17%	.	.	-10%	-22
N=c1c2c(-c3ccccc3)c(-c3ccccc3)n(Cc3ccccc3)c2ncn1CCCn1ccnc1	0.5µM*	14µM*	?	?	.	-74*
Cc1sc2ncnc(N3CCN(C(=O)c4ccco4)CC3)c2c1C	?	-20%	?	?	-5%	-67*
Oc1cccc2ccc[n+](CC(O)CBr)c12 (centres undefined)	.	-4%	.	.	16%	.
COc1cc(-c2ccc3oc(-c4ccsc4)cc3c2)cc(OC)c1OC	-12%	14µM*	.	.	?	-18
c1ccc2c(N3CCCCC3)ncnc2c1	?	.	0%	-6%	.	-91*
O=C(Nc1nc(-c2ccc(S(=O)(=O)N3CCCCCC3)cc2)cs1)c1cccs1	?	-30%	?	-12%	-2%	-10
CCCCc1nc(Cl)c(CO)n1Cc1ccc(-c2ccccc2-c2nn[nH]n2)cc1	0.56µM*	-14%	.	.	-11%	1
COC(=O)C(C(=O)OC)C(C(C)C)C(C(=O)OC)C(=O)OC	11%	-2%	3%	13%	-8%	6
CN(C)C(=O)CSc1nnc(-c2cc(-c3cccs3)nc3ccccc23)o1	?	5µM*	?	-25%	.	-1
Cc1ccc(O)c(C(=O)CC(=O)c2ccc(C(C)(C)C)cc2)c1	?	.	.	.	.	-34
CCN(C(=O)C(NS(=O)(=O)c1ccc(Br)s1)c1ccccc1)c1ccc(C)c(C)c1 (centres undefined)	.	?	?	?	-4%	-64*
c1ccc(-[n+]2nc(Nc3cccc4ccccc34)sc2-c2c3ccccc3cc3ccccc23)cc1	3.5µM*	-29%	.	.	i	.
Cc1nc(SCC(=O)Nc2cccc(Cl)c2)n[nH]1	8%	-16%	13%	7%	-8%[1.46 µM]	-9
COc1cc(SC)ccc1C(=O)N1CCN(c2ccc(O)cc2)CC1	-12%	.	.	.	.	-14
COc1ccc(N2CC(NC(=O)C3CCCCC3)CC2=O)cc1 (centres undefined)	.	-6%[7.34 µM]	.	-20%[46.1 µM]	-7%[7.34 µM]	-2
